Test results from PubChem BioAssay (EPA / NIEHS).
“And” between values parts separate entries of the source, which are not always exact repeats. Equal entries are not always repeated. Results filed as inconclusive are left out. Where a structure was tested more than once in an assay, its records may differ in their call. The source made the active and inactive calls. The calls were made as follows: active = hit-call score of the fitted dose curve at least 0.9, where 1 is the maximum; inconclusive = response in the unintended direction; inactive = score below 0.9.

Each compound was assayed against Nuclear receptor subfamily 1 group I member 2 (Homo sapiens) (UniProt O75469) (assay: ATG_PXR_TRANS: Attagene TRANS-FACTORIAL HepG2 Assay for human Pregnane X Receptor (PXR) (AID 2283008)).
Chain of Nuclear receptor subfamily 1 group I member 2 (Homo sapiens) (O75469 whole entry, looked up): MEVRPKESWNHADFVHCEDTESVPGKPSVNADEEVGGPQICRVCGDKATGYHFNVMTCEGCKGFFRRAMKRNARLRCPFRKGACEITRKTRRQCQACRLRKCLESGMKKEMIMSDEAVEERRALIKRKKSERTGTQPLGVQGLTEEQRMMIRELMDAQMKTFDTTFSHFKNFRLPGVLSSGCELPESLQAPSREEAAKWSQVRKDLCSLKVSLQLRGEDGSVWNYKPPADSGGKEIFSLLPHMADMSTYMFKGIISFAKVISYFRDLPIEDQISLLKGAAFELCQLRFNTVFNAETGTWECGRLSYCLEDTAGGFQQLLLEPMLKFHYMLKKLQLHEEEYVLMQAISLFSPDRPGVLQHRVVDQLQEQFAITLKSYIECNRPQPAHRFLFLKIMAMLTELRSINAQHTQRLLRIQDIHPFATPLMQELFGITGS
Protocol: ATG_TRANS is a cell-based, multiplexed-readout assay that uses HepG2, a human liver cell line, with measurements taken at 24 hours after chemical dosing in a 24-well plate.ATG_PXR_TRANS is one of 30 assay component(s) measured or calculated from the ATG_TRANS assay. It is designed to make measurements of mRNA induction, a form of inducible reporter, as detected with fluorescence intensity signals by Reverse transcription polymerase chain reaction (RT-PCR) and Capillary electrophoresis technology.Data from the assay component ATG_PXR_TRANS was analyzed into 1 assay endpoint. This assay endpoint, ATG_PXR_TRANS, was analyzed in the positive analysis fitting direction relative to DMSO as the negative control and baseline of activity. Using a type of inducible reporter, measures of mRNA for gain-of-signal activity can be used to understand the reporter gene at the transcription factor-level as they relate to the gene NR1I2. Furthermore, this assay endpoint can be referred to as a primary readout, because this assay has produced multiple assay endpoints where this one serves a reporter gene function. To generalize the intended target to other relatable targets, this assay endpoint is annotated to the nuclear receptor intended target family, where the subfamily is non-steroidal.
Human liver HepG2 cells are transiently transfected with multiple reporter transcription units (MRTUs) in 6-well plates using FuGene 6 reagent (Roche; 3 ml FuGene/1 mg DNA). The MRTU constructs are regulated by a cis-regulating element (promoter). […] A major difference between the CIS and TRANS system is that in CIS activities of endogenous TFs are measured, whereas the TRANS assay evaluates changes in activities of exogenous, chimeric NR-Gal4 proteins. […] At the end of 24 hour incubation, total RNA was isolated using TriZol reagent (Invitrogen). The isolated RNA is then reverse-transcribed using oligo(dT) primer and Mo-MLV reverse transcriptase (Invitrogen) with DNAse I (Ambion) treatment for 30 min. The one-tenth of the produced cDNA was amplified by PCR using Taq DNA polymerase (Invitrogen) and two reporter sequence-specific primers. The PCR products were fluorescently labeled by primer extension with 6-arboxyfluorescein (6-FAM) 5'-labeled reporter sequence-specific primer (2 min at 95 C, 20 s at 68 C and 10 min at 72 C) and these products were digested with 5U of HpaI (New England Biolabs) for 2h at 37 C. The fragments were purified using Qiaquick PCR columns (Qiagen), analyzed on an ABI 3130xL genetic analyzer (Applied Biosystems) with peak positions identified by using a set of X-rhodamine (ROX)-labeled MapMarker1000 molecular weight standards (BioVentures). The raw capillary electrophoresis data was processed using Attagraph software (Attagene).
`CCCCc1ccc2ccccc2c1S(=O)(=O)O` was tested, and the AC50 was 2.67 µM (active).
For `O=C(CC(=O)C(F)(F)C(F)(F)C(F)(F)F)c1cccs1`, the AC50 was 13.9 µM (active) and the outcome was “inactive”.
For `CN(C)c1ccc(C(=C2C=CC(=[N+](C)C)C=C2)c2ccccc2)cc1`, the AC50 was 3.02 µM (active).
`NS(=O)(=O)O` was tested, and the outcome was “inactive”.
`Cc1ccc(C)c(S(=O)(=O)O)c1` was tested, and the outcome was “inactive”.
For `O=C(OC(=O)C(F)(F)C(F)(F)F)C(F)(F)C(F)(F)F`, the outcome was “inactive”.
With `Cc1cncc(C)c1` the outcome was “inactive”.
`O=C(O)CCC(F)(F)C(F)(F)C(F)(F)C(F)(F)C(F)(F)C(F)(F)F` was tested, and the outcome was “inactive”.
In the case of `O=CC(F)(F)C(F)(F)C(F)(F)F`, the outcome is reported as “inactive”.
For `O=S(=O)(O)c1ccc2cc(O)ccc2c1`, the outcome was “inactive”.
In the case of `NNc1nc(-c2ccc([N+](=O)[O-])cc2)cs1`, the outcome is reported as “inactive”.
`O=C(O)C(F)(F)OC(F)(F)C(F)(F)OC(F)(F)C(F)(F)OC(F)(F)C(F)(F)C(F)(F)C(F)(F)F` was tested, and the AC50 was 16.5 µM (active) and 19.4 µM (active).
With `O=S(=O)(c1ccc(OCc2ccccc2)cc1)c1ccccc1O` the AC50 was 3.73 µM (active).
In the case of `Nc1ccc(O)c(C(=O)O)c1`, the outcome is reported as “inactive”.
`Oc1c(Cl)cc(Cl)cc1Sc1cc(Cl)cc(Cl)c1O` was tested, and the AC50 was 1.9 µM (active).
`COC(=O)CC(C(C)=O)C(=O)OC` (stereo not given) was tested, and the outcome was “inactive”.
In the case of `Oc1c(Cl)ccc(Cl)c1Cl`, the outcome is reported as “inactive”.
With `CN(C)CCOC(c1ccccc1)c1ccccc1` the outcome was “inactive”.
`Cc1ccc(C(=O)c2ccccc2)cc1` was tested, and the AC50 was 19.9 µM (active).
With `C[N+](C)(CCCNS(=O)(=O)CCC(F)(F)C(F)(F)C(F)(F)C(F)(F)C(F)(F)C(F)(F)F)CC(=O)[O-]` the AC50 was 0.00287 µM (active).
`NCc1cccc(CN)c1` was tested, and the outcome was “inactive”.
For `Oc1cccc2c(O)cccc12`, the outcome was “inactive”.
With `Cc1cc(C(=C2C=CC(=Nc3ccc(S(=O)(=O)O)cc3)C=C2)c2ccc(Nc3ccc(S(=O)(=O)O)cc3)cc2)cc(S(=O)(=O)O)c1N` the outcome was “inactive”.
In the case of `CCCCc1oc2ccccc2c1C(=O)c1cc(I)c(OCCN(CC)CC)c(I)c1`, the outcome is reported as “inactive”.
With `O=c1cc(-c2ccccc2)oc2ccc3ccccc3c12` the outcome was “inactive” and the AC50 was 5.62 µM (active).
With `C[C@]12CC[C@@H]3c4ccc(O)cc4CC[C@H]3[C@@H]1C[C@@H](O)[C@@H]2O` the outcome was “inactive”.
In the case of `COC(=O)C(F)(F)C(F)(F)C(F)(F)C(F)(F)C(F)(F)F`, the outcome is reported as “inactive”.
In the case of `O=C(NCc1ncc(C(F)(F)F)cc1Cl)c1c(Cl)cccc1Cl`, the AC50 is reported as 0.675 µM (active).
`O=C(c1ccccc1)c1ccccc1` was tested, and the outcome was “inactive” and the AC50 was 100 µM (active).
`CN(CCO)S(=O)(=O)C(F)(F)C(F)(F)C(F)(F)C(F)(F)C(F)(F)C(F)(F)C(F)(F)C(F)(F)F` was tested, and the outcome was “inactive”.
For `CCC(C)c1ccccc1O` (stereo not given), the AC50 was 45.7 µM (active) and 24.8 µM (active).
In the case of `NNC(=O)CCCCC(=O)NN`, the outcome is reported as “inactive”.
For `CCc1cccc(CC)c1NC(=O)C(=O)O`, the outcome was “inactive”.
`O=C(Nc1ccc(Cl)c(Cl)c1)c1cc(Cl)cc(Cl)c1O` was tested, and the AC50 was 2.74 µM (active).
With `O=C1OC2(c3ccccc31)c1cc(I)c(O)c(I)c1Oc1c2cc(I)c(O)c1I` the outcome was “inactive” and the AC50 was 5.08 µM (active) and 15.4 µM (active).
In the case of `CCCCC(CC)C(=O)OCCOCCOCCOCCOC(=O)C(CC)CCCC` (stereo not given), the AC50 is reported as 35.3 µM (active).
